Compounds with a hit are over-represented: about 4.6% of the library has one in this group of screens.
DAX1 inh-1 – DAX1 (NR0B1) inhibitors on StAR promoter, primary screen, cell-based, luminescence, SF-1 (NR5A1), full-length DAX-1; HEK293T StAR-luciferase reporter, SF-1/DAX-1 repression relief; inhibition, % at 6.8 µM; hit rate 1.1% among 370,000; AID 652010, 2013;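 active = inhibition above the mean over all tested compounds plus 3 SD, cut at about 3.6% in these data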;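 also: 0% = DAX-1 cells with DMSO and 100% = cells lacking DAX-1 with DMSO; higher inhibition means more luminescence from relief of DAX-1 repression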
hcDAF-12 act – H. contortus DAF-12 nuclear receptor activators, primary screen, cell-based, luminescence, HEK293, lit1-tk-luc reporter | HEK293 hcDAF-12 lit1-tk-luc reporter; 0% DMSO, 100% Δ7-dafachronic acid | activation, % at 6.8 µM | hit rate 1.4% among 370,000;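 active = activation above the mean of all tested compounds plus 3 SD, cut at about 5.5% in these data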;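 also: 100% = response to 3 µM Δ7-dafachronic acid high control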
Wee1 stabilizer – Wee1 degradation inhibitors, primary screen, cell-based, HeLa, Wee1K328M-luciferase, luminescence; AID 1321, 2008; Wee1-like protein kinase (Homo sapiens), P30291; reporter increase, % at 5 µM; hit rate 1.2% among 220,000; HeLa Luc-Wee1K328M stability; 100% = proteasome inhibitor MG132 effect;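 active = activation above the mean of all tested compounds plus 3 SD, set per screening run, cut at about 8.8% in these data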;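 also: cells exposed to compound for 20 h before luminescence read; 0% = DMSO alone and 100% = MG132 at 30 µM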
Target sequence (P30291 whole entry K328M): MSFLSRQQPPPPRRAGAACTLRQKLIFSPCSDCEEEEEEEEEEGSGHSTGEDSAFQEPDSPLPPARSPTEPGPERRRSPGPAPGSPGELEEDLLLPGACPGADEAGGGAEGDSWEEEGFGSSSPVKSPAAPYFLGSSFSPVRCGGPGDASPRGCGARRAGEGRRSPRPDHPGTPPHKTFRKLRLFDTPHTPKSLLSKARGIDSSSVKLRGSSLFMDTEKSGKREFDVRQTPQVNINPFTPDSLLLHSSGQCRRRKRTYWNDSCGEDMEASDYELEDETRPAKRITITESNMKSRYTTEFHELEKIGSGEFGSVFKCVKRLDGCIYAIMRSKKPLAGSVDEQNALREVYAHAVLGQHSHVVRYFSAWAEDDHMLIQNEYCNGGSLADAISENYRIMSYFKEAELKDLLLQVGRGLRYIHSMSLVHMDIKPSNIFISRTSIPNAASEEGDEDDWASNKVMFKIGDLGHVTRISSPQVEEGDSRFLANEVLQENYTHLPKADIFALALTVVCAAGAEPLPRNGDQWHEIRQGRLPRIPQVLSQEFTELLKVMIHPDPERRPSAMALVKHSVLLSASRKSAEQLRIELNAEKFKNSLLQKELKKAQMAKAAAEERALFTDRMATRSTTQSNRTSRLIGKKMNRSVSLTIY
hgDAF12 agonist – H. glycines DAF-12 receptor agonists, primary screen, cell-based, luminescence, HEK293, GAL4 fusion, UAS-luciferase; hit rate 1.8% among 370,000; Nuclear hormone receptor DAF-12 (Heterodera glycines), GAL4 fusion; activation, % at 6.8 µM; HEK293 GAL4-hgDAF12 UAS-luciferase reporter, agonist luminescence; normalized to butyrate control;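 active = activation above a cutoff set at the mean of all screened compounds plus 3 SD, cut at about 10% in these data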;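 also: 0% = DMSO wells and 100% = sodium butyrate wells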
DAX1 inh-2 – DAX1 (NR0B1) inhibitors, primary screen, cell-based, HEK293, Gal4-DAX1, luciferase luminescence | Nuclear receptor subfamily 0 group B member 1 (Homo sapiens), P51843 | HEK293 Gal4-DAX1 luciferase reporter | inhibition, % at 6.75 µM | hit rate 0.99% among 340,000 | AID 504766, 2011;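 active = inhibition above the mean over all tested compounds plus 3 SD, cut at about 4.2% in these data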;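 also: 0% = DAX1-transfected cells with DMSO and 100% = empty-vector control cells with DMSO; inhibition shows as a rise in luminescence from relieved DAX1 repression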
ssDAF12 agonist – S. stercoralis DAF-12 nuclear receptor activators, primary screen, cell-based, luminescence, HEK293, GRIP1 co-expression, lit1-tk-luc | Nuclear hormone receptor DAF-12 (Strongyloides stercoralis) | HEK293 ssDAF-12/GRIP1 lit1-tk-luc reporter; % of 3 µM dafachronic acid response | activation, % at 6.8 µM | hit rate 1% among 370,000 | AID 652126, 2013;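 active = activation above the mean over all tested compounds plus 3 SD, cut at about 0.9% in these data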;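 also: 0% = DMSO-only wells and 100% = 3 µM delta7-dafachronic acid wells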
* hit, by the source's call; . = not tested or not shown.

SMILES | DAX1 inh-1 | hcDAF-12 act | Wee1 stabilizer | hgDAF12 agonist | DAX1 inh-2 | ssDAF12 agonist
Cc1ccc2c(CN3CCC(C)CC3)cc(=O)oc2c1 | 2 | 3 | -1 | 11* | 2 | -1
CN(C)c1ccc(Nc2nc(N)c3ccccc3n2)cc1 | 2 | 4 | . | 10* | -5 | 1
COc1cccc(C(=O)Nc2cc(C(=O)NCCc3ccccc3)ccc2Cl)c1 | 1 | 0 | 2 | 6 | -1 | -1
O=S(=O)(Cc1nc2ccccc2s1)c1ccccc1 | 3 | 4 | -2 | 11* | 1 | 0
CCN1CCCC1CN(Cc1cc2cc(C)ccc2[nH]c1=O)C(=O)Nc1ccccc1OC (centres undefined) | 4.0* | 3 | 1 | 1 | 0 | -1
CN(C)/C=N/c1ncc(C(=O)c2ccccc2)s1 | 2 | 2 | 5 | 7 | 3 | -1
Cc1ccnc(Nc2cccnc2)n1 | 0 | 0 | . | 0 | . | -1
CC(=O)c1ccc(N2CCN(C(=O)/C=C/c3ccc(S(=O)(=O)NCc4ccco4)cc3)CC2)cc1 | -3 | -5 | 10* | -7 | -2 | -2
N/C(=N\OC(=O)c1cccs1)c1cccc(Br)c1 | 2 | 2 | 1 | 9 | 3 | 0
O=C(/C=C/c1cccc(Cl)c1)OCC(=O)c1ccc[nH]1 | 0 | -2 | . | -1 | -1 | -1
CCN(CC)c1ccc(C(=O)Nc2ccccc2)cc1[N+](=O)[O-] | 0 | 0 | 4 | 12* | 0 | 0
CCOc1ccc2nc(/N=C/c3c(C)[nH]n(-c4ccccc4)c3=O)sc2c1 | 2 | 2 | -1 | 4 | 4 | 0.9*
CN(C)S(=O)(=O)c1ccc(Cl)c(NC(=O)C2CCN(S(=O)(=O)c3cccs3)CC2)c1 | -2 | -2 | . | -1 | 0 | -2
CCOC(=O)c1sc(NC(=O)c2ccc(=O)[nH]c2)nc1C | 0 | 1 | . | 0 | 6.1* | 0
Cc1ccc(C(=O)Nc2nccs2)s1 | 1 | 4 | . | 8 | 3 | 0
O=C(Nc1c(-c2ccc(C(F)(F)F)cc2)nc2ncccn12)C1CC1 | 1 | -1 | . | 3 | . | -1
COC(=O)[C@]12C[C@H](CC(=O)NCCC(C)C)C(=O)N(CCC3=CCCCC3)C1=C[C@H](C(C)(C)C)O[C@@H]2C | 1 | 0 | . | 5 | . | -1
Cc1nc(Cl)sc1C(=O)Nc1ccc(F)cc1 | 0 | 0 | . | -1 | 1 | 0
CN(C(=O)c1cccc(NC(=O)Cc2ccc(NC(=O)C3CCN(C(=O)c4ccccc4)CC3)cc2)c1)C1CCC1 | 0 | -1 | . | -1 | 3 | 1.2*
CCC(C)N(C(=O)CSc1nnc(-c2ccco2)n1C)C1CCS(=O)(=O)C1 (centres undefined) | -1 | -1 | . | 2 | 4.6* | -1
COc1ccc2oc(=Nc3ccc(C(=O)O)cc3)c(C(=O)NCc3ccco3)cc2c1 | -1 | -2 | -1 | 0 | 4 | -1
CS(=O)(=O)Oc1ccc(/C=C2\C(=N)N3N=C(CC(=O)N4CCOCC4)SC3=NC2=O)cc1Cl | 1 | -1 | . | 1 | 1 | -1
OC[C@H]1O[C@@H](c2nc(-c3ccccc3Br)no2)[C@H](O)[C@@H]1O | 0 | 0 | . | 1 | . | 0
Cc1ccccc1C(C)NS(=O)(=O)c1ccc2c(c1)OCCO2 (centres undefined) | -1 | -1 | . | -3 | 0 | -1
COCCN=C1S/C(=C\c2cc(C)n(-c3ccc(F)cc3F)c2C)C(=O)N1C | . | 5.7* | . | 4 | . | 0
SMILES | DAX1 inh-1 | hcDAF-12 act | Wee1 stabilizer | hgDAF12 agonist | DAX1 inh-2 | ssDAF12 agonist
Cc1cc(C(=O)Nc2ccon2)c(C)o1 | 0 | -1 | -1 | 2 | 0 | -2
CCOc1ccc(-c2nc(CSc3nnc(N)s3)cs2)cc1 | 1 | 3 | 7 | 12* | 1 | 0
CC1CCCN(c2nc(NCc3ccco3)nc(N)c2[N+](=O)[O-])C1 (centres undefined) | -2 | -4 | -1 | -3 | -1 | -2
COc1cc(Cl)c(C)cc1NC(=O)COc1ccc(C)nc1[N+](=O)[O-] | 1 | 0 | . | 0 | 0 | -1
CNc1nc(-c2ccc(Cl)cc2)cs1 | 1 | 1 | 3 | 10 | -1 | -1
CCc1nnc(NC(=O)c2cccc(OC)c2)s1 | 3.9* | 3 | -1 | 6 | 0 | 0
Cc1ccnc(NC(=O)Nc2ccc(Br)cc2Cl)c1 | 3 | 1 | 9.5* | 9 | 2 | 0
COc1ccc(CN2CCNC(=O)C2CC(=O)N(Cc2nccn2C)C(C)C)c(OC)c1 (centres undefined) | -1 | -1 | 1 | 0 | 4.4* | -1
O=C1CSc2ccc(C(=O)N3CCCC(C(=O)N4CCN(c5ccc(F)cc5)CC4)C3)cc2N1 (centres undefined) | -2 | -5 | . | -5 | . | -1
COc1cccc(CN2CC(C(=O)N3CCN(C(C)C)CC3)CCC2=O)c1 (centres undefined) | 0 | -1 | . | 1 | 4.6* | -1
Cc1ccc(-c2cnc(C(O)c3ccc(Cl)cc3C)[nH]2)cc1 (centres undefined) | 0 | -1 | . | 3 | . | -1
O=c1[nH]nc(Cc2ccc(-c3ccccc3Cl)o2)c2ccccc12 | 0 | 0 | -1 | 2 | 0 | 1.4*
Cn1c2ccc(F)cc2c2nnc(SCCN3CCOCC3)nc21 | 1 | 6 | . | 2 | 2 | 1.1*
COc1ccccc1N1C(=O)S/C(=C\c2cccs2)C1=O | 0 | 5 | . | 4 | -1 | 1.0*
COc1ccc(NC(=O)c2ccc3ncsc3c2)cc1 | 0 | 1 | . | 10 | 1 | 1.3*
CCn1cc(Cl)c(C(=O)Nc2nccs2)n1 | 1 | 6.4* | . | 1 | 1 | 0
COc1ccc(C(=O)NCCCc2ccccc2)cc1 | 2 | 2 | . | 11* | . | 0
CC(=O)c1ccccc1NC(=O)COC(=O)CN1C(=O)C2CCCCC2C1=O (centres undefined) | 1 | 1 | . | 1 | 1 | 0
Cc1cc2nc(-c3cccnc3SCC(=O)NC(C)C)[nH]c2cc1C | 4.1* | 4 | 1 | 10 | 1 | 0
OCc1ccccc1CN1CCCCCC1 | 0 | -1 | . | 2 | -1 | -1
Cc1ccc2c(c1)S(=O)(=O)c1ccc3ccccc3c1N2 | -1 | -2 | . | 1 | 0 | -2

High-throughput results from PubChem.
